Bioassay records from PubChem.
Abs 340nm: absorbance at 340 nm. compound absorbance at 340 nm, fold over control. fold change at 10 µM. 65,000 tested, under 10 active. AID 708;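 active = at 10 µM dose, initial 340 nm absorbance at least 2 fold that of control wells; inactive = change under 2 fold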;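 note: initial absorbance extrapolated from kinetic A340 decline of NADH oxidation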
NADH coupling: inhibition of NAD/NADH coupling enzymes, library profiling | coupled PK/LDH NADH assays, four targets | IC50, µM (titrated, usually from 10 µM) | actives 0.02% (n = 65,000);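 active = single-dose screening hits from any of four coupled enzyme assays that gave an IC50 when retested across doses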;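 note: the DPM-DC format reads NADH fluorescence rather than 340 nm absorbance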
MK inhibit: blocks S. pneumoniae mevalonate kinase; purified MK, PK/LDH-coupled NADH absorbance 340 nm; inhibition, % at 10 µM; actives 0.48% (n = 65,000);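 active = ranked among the strongest by inhibition in the single 10 µM screen, a fixed top-ranked set picked for dose follow-up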
Spn PMK inh: S. pneumoniae PMK inhibition; purified PMK, PK/LDH-coupled NADH absorbance 340 nm; inhibition, % at 10 µM; actives 0.49% (n = 65,000); AID 539;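 active = top-ranked compounds by inhibition in the single 10 µM screen, taking a fixed number of the strongest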
Autofluor 339: intrinsic fluorescence of library compounds, ex339/em460 – biochemical, MLSMR library, data from DPM-DC assay, artefact control, profiling panel | compound autofluorescence, ex339/em460 nm, NADH buffer; stronger effect = higher value; 1 = no-compound wells, NADH background | fluorescence fold increase at 10 µM | actives 5.5% (n = 65,000) | AID 709;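 active = at 10 µM, mean starting fluorescence two-fold or more over control wells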;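 note: signal is the first read of a kinetic run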
DPM-DC inhibit: blocks S. pneumoniae diphosphomevalonate decarboxylase; actives 0.49% (n = 65,000); purified DPM-DC, PK/LDH coupled NADH fluorescence; AID 556; calls only at 10 µM;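 active = the 320 compounds with the highest percent inhibition in the single-dose primary screen, excluding strongly autofluorescent ones, cut at about 32% in these data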;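 note: kinetic rate of NADH fluorescence loss reporting ADP formed by the decarboxylase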
Numbers stand for hits; - = inactive; . = not tested or not shown; + = active, no number. A selection: hits, their analogues and other compounds. The true share with any hit is near 6.8%.

SMILES	Abs 340nm	NADH coupling	MK inhibit	Spn PMK inh	Autofluor 339	DPM-DC inhibit
CSc1nnc2c(n1)OC(C1CC=C(C)CC1)Nc1ccccc1-2 (centres undefined)	-	-	-	-	-	-
Cn1cc(-c2nc3ccccc3[nH]2)c2ccccc21	-	-	-	-	2.1	.
O=C(NCCCn1ccnc1)C(Cc1ccccc1)N1C(=O)c2ccccc2C1=O (centres undefined)	-	-	-	-	-	-
Cc1ccc2cc(-c3noc(C4CCCCC4)n3)c(=O)[nH]c2c1	-	-	-	-	2.2	.
Cn1nnc(NC(=O)C(c2ccccc2)c2ccccc2)n1	-	-	-	-	-	-
COC(=O)c1cc(OC)c(OC)cc1NC(=O)c1oc2ccccc2c1C	-	-	-	-	2.46	+
CCCCn1c(=O)[nH]c(=O)c2c1nc(-c1ccncc1)n2CCOC	-	-	-	-	-	-
CCN1C(=O)c2cccc3c(S(=O)(=O)NCc4ccco4)ccc1c23	-	-	-	-	2.3	-
c1ccc(COc2ccc(Nc3ncnc4nc[nH]c34)cc2)cc1	-	-	-	-	-	-
O=C1CC(c2ccccc2)CC(O)=C1C=NCC1CCCO1 (centres undefined)	-	-	-	38	-	-
Cc1csc(NC(=O)c2ccccc2O)n1	-	-	-	-	3.9	.
N#Cc1ccccc1OCC(=O)Nc1c(C(=O)C2CC2)oc2ccccc12	-	-	-	-	2.62	-
CCOCCCNC(=O)c1cc2c(-c3ccc(Cl)cc3)nn(C)c2s1	-	-	-	-	2.1	.
COc1ccccc1N(CC(O)CN1C(=O)NC(C)(C)C1=O)S(=O)(=O)c1ccc(C)cc1 (centres undefined)	-	-	-	-	-	-
COC(=O)Nc1nnc(-c2ccccc2Cl)s1	-	-	-	-	2.9	-
CCOc1cc(C2C(C(=O)N3CCCCC3)=C(C)NC3=C2C(=O)CCC3)cc(Br)c1O (centres undefined)	-	-	-	-	2.5	-
COc1ccc(-n2c(NC(=O)c3ccco3)c(C#N)c3nc4ccccc4nc32)cc1	-	-	-	-	3	+
CN(C)CCCC1(c2ccc(F)cc2)OCc2cc(C#N)ccc21 (centres undefined)	-	-	-	-	-	-
Cc1ccc(-n2c(SCC3CCCCO3)nnc2-c2ccco2)cc1 (centres undefined)	-	-	-	-	-	-
CN(Cc1ccccc1)Cc1c(F)cccc1F	-	-	52	-	-	-
COc1ccc(-n2nc3cc(C)c(NC(=O)C(C)C)cc3n2)cc1	-	-	-	-	5.11	.
Cc1cc(C)n(-c2nc(NCCCO)c3c4c(sc3n2)CCCC4)n1	-	-	-	-	2.62	-
N=c1c(C(=O)NCc2ccc(F)cc2)cc2c(=O)n3ccccc3nc2n1CCCN1CCOCC1	-	-	-	-	3	.
CS(=O)(=O)N1CCCC(C(=O)NCCc2ccc(Cl)cc2)C1 (centres undefined)	-	-	-	26	-	-
Cc1cc(-c2ccc(F)cc2)nc2cc(C(N)=O)nn12	-	-	-	-	2.1	-
SMILES	Abs 340nm	NADH coupling	MK inhibit	Spn PMK inh	Autofluor 339	DPM-DC inhibit
O=c1cc(-c2ccccc2)c2ccc(O)c(CN3CCCCC3)c2o1	-	-	-	-	2.4	-
CC/C(=N\O)c1ccc(O)c(OC)c1	-	-	-	-	-	-
CC(C)N=c1cc2n(-c3ccc(Cl)cc3)c3ccccc3nc-2cc1Nc1ccc(Cl)cc1	-	-	-	-	-	+
O=C(CSc1cc(Cl)ccc1Cl)NCC1CCCO1 (centres undefined)	-	-	-	25.0	-	-
CC1=C(C(=O)N2CCOCC2)C(c2ccccc2F)C2=C(CC(C)(C)CC2=O)N1 (centres undefined)	-	-	-	-	4.8	.
Cc1ccc(-c2cc(C(F)F)n3ncc(C(=O)N4CCN5CCCC5C4)c3n2)cc1 (centres undefined)	-	-	-	-	-	-
CCc1ccc(C2CC(c3cccc(OC)c3)n3nc(N)nc3N2)cc1 (centres undefined)	-	-	-	-	-	-
COc1cc(OC)c(C2CC(=O)N3CN(c4ccc(C)cc4)CSC3=C2C#N)cc1OC (centres undefined)	-	-	41	-	-	-
CN(C)CC(O)COc1cc2ccccc2cc1C(=O)N1CCCCC1 (centres undefined)	-	-	-	-	-	-
Cc1ccc2oc(-c3ccc(NC(=O)c4ccc5c(c4)OCO5)cc3)nc2c1	-	-	-	-	3.7	.
CCOC(=O)N1CCN(C(=O)c2ccc3c(=O)n(Cc4ccc(Cl)cc4)c(=S)[nH]c3c2)CC1	-	-	-	-	-	-
COc1ccc2c(CC(=O)Nc3ccc(OC)c(NS(=O)(=O)c4ccc(F)cc4)c3)coc2c1	-	-	-	-	-	-
CCOc1ccccc1C1C(C(N)=O)=C(C)Nc2nc(CCCO)nn21 (centres undefined)	-	-	-	-	-	-
CSc1nnc(-c2cc3ccccc3cc2O)n1C	-	-	-	-	2.3	.
c1ccc(-n2c(-c3ccncc3)nnc2-c2cccs2)cc1	-	-	-	-	-	-
Cc1ccc(S(=O)(=O)c2c(N)n(/N=C/c3ccco3)c3nc4ccccc4nc23)cc1	-	-	-	-	3.2	-
Clc1ccc2[nH]c3c(NCC4CCCO4)ncnc3c2c1 (centres undefined)	-	-	-	-	2.5	-
CCOc1cc(S(=O)(=O)NCc2ccco2)c(OCC)cc1-n1cnnn1	-	-	-	-	3.2	.
Cc1ccnc(SCCn2c(N3CCC(C)CC3)nc3c2c(=O)n(C)c(=O)n3C)n1	-	-	-	-	-	-
COCCCNC(=O)C1CCCN(C(=O)Nc2ccc(OC)cc2)C1 (centres undefined)	-	-	-	-	-	-
CCc1cc2c(=O)c(-c3nc4ccccc4n3C)c(C)oc2c(CN2CCOCC2)c1O	-	-	-	-	2.1	.
COc1ccccc1OCc1ccc(C(=O)n2nc(C)c(Cl)c2C)o1	-	-	-	-	-	-
Cc1coc(NC(=O)CSc2nc(-c3ccncc3)cc(C(F)(F)F)c2C#N)n1	-	-	-	-	-	-
O=C(O)c1ccc(CS(=O)(=O)c2cccc(C(F)(F)F)c2)o1	-	-	-	-	-	-
CN(C(=O)COC(=O)COc1ccccc1F)C1CCS(=O)(=O)C1 (centres undefined)	-	-	-	-	-	-
COc1cc(NC(=O)c2ccco2)c(OC)cc1NC(=O)CCC(=O)Nc1cc(C)cc(C)c1	-	-	-	-	-	-
COc1ccc(-c2nnc3sc(-c4ccco4)nn23)cc1OC	-	-	-	-	-	-
Cc1cc(-c2ccccc2)nn1-c1nc2c(c(=O)[nH]c(=O)n2C)n1C	-	-	-	-	-	-
O=C(CSc1nnc(-c2cccs2)o1)OCc1ccccc1	-	-	-	-	-	-
